Assay results: PubChem BioAssay
“And” between values parts separate entries of the source, which are not always exact repeats. Equal values may be shown once. The source made the active and inactive calls.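 The calls were made as follows, unless noted: active = thallium flux through the channel raised or lowered by more than 3 SD from vehicle-only wells, actives on both sides; inactive = the rest.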

Tests used:
[1] = P. berghei load reduction in hepatocytes – cell-based, HepG2, luciferase luminescence, HepG2 viability, primary screen (AID 624349; in the data active = parasite load remaining mostly below about 12%, no sharp cut-off; inactive = mostly above about 10%;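 also: 100% = mean of DMSO negative control wells on the same plate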); conditions: P. berghei liver stage in HepG2, luciferase luminescence, concentration not given here; parasite load remaining: stronger effect = lower value; viability: measured here: HepG2 viability without parasites
[2] = viability loss with induced miR-34 in A549 – imaging, A549 dox-inducible miR-34, nuclei and caspase counts, primary screen (AID 1347080;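 active = compounds whose cell count with miR-34 switched on is under 0.7 times the count with it off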); conditions: A549 miR-34 inducible, Hoechst nuclei count, 48 h
[3] = MELAS cybrid and Rieske KO viability enhancers – cell-based, MELAS cybrids, Rieske KO mouse fibroblasts, CellTiter-Glo, primary screen (AID 1508586;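 active = mean z-score across replicates of 1.96 or higher in either the MELAS or the Rieske mutant cell line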;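 also: z relative to plate mean and SD of compound and empty wells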); conditions: low glucose
[4] = galactose survival enhancers in mitochondrial complex I cybrids – cell-based, galactose medium, ATP luminescence, primary screen (AID 1645843;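 active = z-score of at least 1.8 in each of two replicates, scored against plate mean and spread of sample wells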;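 also: positive z means more ATP and so rescue of galactose-driven cybrid death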); conditions: complex I mutant cybrid cells, 72 h, stronger effect = higher value
F380Y = experiment: BK channel mutant inhibitors and activators – cell-based, U2OS BacMam, thallium flux, beta subunits, selectivity assay, profiling panel (AID 1259406); conditions: U2OS BacMam BK variants, at 30 µM;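 also: initial slope of Thallos dye fluorescence rise after thallium is added; log ratio against the mean of 0.3% DMSO vehicle wells on the same plate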
F380Y/beta1 = experiment: as above; conditions: U2OS BacMam BK variants, at 30 µM
F380Y/beta2Delta = experiment: as above; conditions: U2OS BacMam BK variants, at 30 µM
F380Y/beta4 = experiment: as above; conditions: U2OS BacMam BK variants, at 30 µM
[5] = target: Calcium-activated potassium channel subunit alpha-1 (Homo sapiens) + Leucine-rich repeat-containing protein 26 (Homo sapiens) (UniProt Q12791+Q2I0M4); experiment: as above; conditions: U2OS BacMam BK variants, F380Y/Slo1WT/gamma1, at 30 µM
Sequence of Calcium-activated potassium channel subunit alpha-1 (Homo sapiens) + Leucine-rich repeat-containing protein 26 (Homo sapiens) (Q2I0M4 whole entry, looked up, one chain of several): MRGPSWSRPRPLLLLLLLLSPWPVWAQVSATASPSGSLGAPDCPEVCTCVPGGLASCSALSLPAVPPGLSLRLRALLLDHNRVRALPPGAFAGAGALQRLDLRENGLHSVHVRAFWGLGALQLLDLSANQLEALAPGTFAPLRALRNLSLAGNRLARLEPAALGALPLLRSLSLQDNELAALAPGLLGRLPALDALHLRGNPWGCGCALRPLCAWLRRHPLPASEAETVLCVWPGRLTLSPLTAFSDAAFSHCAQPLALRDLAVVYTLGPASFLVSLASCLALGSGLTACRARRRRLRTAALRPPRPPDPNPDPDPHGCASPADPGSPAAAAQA

R275C = experiment: as above; conditions: U2OS BacMam BK variants, at 30 µM
R275C/beta1 = experiment: as above; conditions: U2OS BacMam BK variants, at 30 µM
R275C/beta2Delta = experiment: as above; conditions: U2OS BacMam BK variants, at 30 µM
R275C/beta4 = experiment: as above; conditions: U2OS BacMam BK variants, at 30 µM
R275C/Slo1WT/beta2 = experiment: as above; conditions: U2OS BacMam BK variants, at 30 µM
[6] = signal quenchers or enhancers, Cy5 substrate/SSB – biochemical, NIH Clinical Collection, E. coli SSB, artefact control for HCV NS3 helicase inhibitor project (AID 743268; call rule not given here); conditions: Cy5-oligo bound E. coli SSB, fluorescence interference
[7] = tested on: Hepatitis C virus NS3 helicase; experiment: blockers of NS3h binding to DNA – biochemical, fluorescence polarization, NIH Clinical Collection, primary screen (AID 743270; call rule not given here); conditions: NS3 helicase binding to Cy5-dT15 DNA, stronger effect = higher value, concentration not given here
[8] = target: Single-stranded DNA-binding protein (Escherichia coli (strain K12)) (UniProt P0AGE0); experiment: SSB-ssDNA binding inhibitors – biochemical, fluorescence polarization, NIH Clinical Collection, counter-screen for HCV NS3 helicase inhibitor project (AID 743271; in the data active = inhibition above about 28%); conditions: E. coli SSB-DNA binding, stronger effect = higher value, concentration not given here
[9] = compounds distorting NS3 helicase fluorescence signal – biochemical, NIH Clinical Collection, artefact control for HCV NS3 helicase inhibitor project (AID 743272; call rule not given here;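 also: HCV NS3 helicase with a Cy5 labelled single stranded DNA probe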); conditions: fluorescence interference counterscreen, HCV NS3 helicase assay; stronger effect = lower value
[10] = tested on: Neuropilin-2 / VEGF-C interaction (human); experiment: small molecules blocking Neuropilin-2/VEGF-C interaction – biochemical, microplate binding format, z-score (AID 743281; call rule not given here); conditions: microplate NRP2/VEGF-C binding assay; stronger effect = lower value
[11] = modulation of C. elegans fzo-1 (AID 1259413; call rule not given here;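 also: fzo-1 mutant C. elegans worms in liquid wells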); conditions: C. elegans fzo-1 modulator screen, mean read-out; stronger effect = higher value
[12] = stronger effect = lower value, cell number ratio, induced over uninduced
[13] = measured here: relative caspase fold change +Dox/-Dox
[14] = measured here: total cells with miR-34 induction, stronger effect = lower value
[15] = measured here: total cells without miR-34 induction
[16] = MELAS cybrid survival, CellTiter-Glo 48 h, stronger effect = higher value
[17] = Rieske KO mouse fibroblast survival, CellTiter-Glo 72 h

CO[C@H]1/C=C/O[C@@]2(C)Oc3c(C)c(O)c4c(O)c(c5c(c4c3C2=O)NC2(CCN(CC(C)C)CC2)N=5)=NC(=O)/C(C)=C\C=C\[C@H](C)[C@H](O)[C@@H](C)[C@@H](O)[C@@H](C)[C@H](OC(C)=O)[C@@H]1C
active: log fold change Tl+ flux (F380Y/beta2Delta) -0.104 | log fold change Tl+ flux (R275C) -0.198 | log fold change Tl+ flux (R275C/beta1) 0.128 | log fold change Tl+ flux (R275C/beta2Delta) -0.107
1.58: fold change [2, 13]
8520: cell count [2, 14]
inactive: parasite load remaining [1] 23.3% | fold change [2, 12] 1.03 | z-score [3, 16] 1.35 | z-score [4] -1.49 | log fold change Tl+ flux (F380Y) 0.0411 | log fold change Tl+ flux (F380Y/beta1) -0.0629 | log fold change Tl+ flux (F380Y/beta4) -0.0899 | log fold change Tl+ flux [5] -0.055 | log fold change Tl+ flux (R275C/beta4) 0.00982 | log fold change Tl+ flux (R275C/Slo1WT/beta2) -0.0228
8270: cell count [2, 15]
92.9%: viability [1]
1.35: z-score [3, 17]

O=c1c(O[C@@H]2O[C@H](CO)[C@@H](O)[C@H](O)[C@H]2O)c(-c2ccc(O)c(O)c2)oc2cc(O)cc(O)c12
inactive: parasite load remaining [1] 52.7% | fluorescence ratio [6] 0.86 | inhibition [7] 2.77% | inhibition [8] 12.2% | fluorescence ratio [9] 0.99 | z-score [10] -0.152 | mean signal [11] 249 | log fold change Tl+ flux (F380Y) -0.0619 | log fold change Tl+ flux (F380Y/beta1) 0.0645 | log fold change Tl+ flux (F380Y/beta2Delta) -0.0137 | log fold change Tl+ flux (F380Y/beta4) -0.0759 | log fold change Tl+ flux [5] 0.0381 | log fold change Tl+ flux (R275C) 0.0103 | log fold change Tl+ flux (R275C/beta1) 0.0316 | log fold change Tl+ flux (R275C/beta2Delta) 0.0226 | log fold change Tl+ flux (R275C/beta4) 0.0307 | log fold change Tl+ flux (R275C/Slo1WT/beta2) -0.0065
69.6%: viability [1]

CCCc1nc(C(C)(C)O)c(C(=O)O)n1Cc1ccc(-c2ccccc2-c2nn[nH]n2)cc1
9480 and 8420: cell count [2, 14]
inactive: parasite load remaining [1] 103% | fluorescence ratio [6] 1.02 | inhibition [7] 1.19% | inhibition [8] -0.1% | fluorescence ratio [9] 0.93 | fold change [2, 12] 0.897 and 0.859 | z-score [3, 16] 0.347 | z-score [4] 0.54 and -0.09 | log fold change Tl+ flux (F380Y) -0.0187 | log fold change Tl+ flux (F380Y/beta1) 0.00703 | log fold change Tl+ flux (F380Y/beta2Delta) 0.0323 | log fold change Tl+ flux (F380Y/beta4) -0.0244 | log fold change Tl+ flux [5] 0.0466 | log fold change Tl+ flux (R275C) 0.0686 | log fold change Tl+ flux (R275C/beta1) 0.00561 | log fold change Tl+ flux (R275C/beta2Delta) 0.0191 | log fold change Tl+ flux (R275C/beta4) -0.0131 | log fold change Tl+ flux (R275C/Slo1WT/beta2) -0.0157
10600 and 9810: cell count [2, 15]
69%: viability [1]
-0.184: z-score [3, 17]
2.28 and 0.39: fold change [2, 13]

COCCCCC(=NOCCN)c1ccc(C(F)(F)F)cc1
8360 and 9280 and 6710: cell count [2, 15]
7760 and 8160 and 6370: cell count [2, 14]
0.468 and -0.05: z-score [3, 17]
inactive: parasite load remaining [1] 46.6% | fluorescence ratio [6] 0.97 | inhibition [7] -1.98% | inhibition [8] -0.1% | fluorescence ratio [9] 0.89 | fold change [2, 12] 0.929 and 0.879 and 0.949 | z-score [3, 16] 0.785 and -0.408 | z-score [4] -0.79 and -1.17 | log fold change Tl+ flux (F380Y) -0.0607 | log fold change Tl+ flux (F380Y/beta2Delta) -0.0598 | log fold change Tl+ flux [5] -0.0791 | log fold change Tl+ flux (R275C) -0.0449 | log fold change Tl+ flux (R275C/beta1) 0.0249 | log fold change Tl+ flux (R275C/beta2Delta) 0.0321
56.9%: viability [1]
2.57 and 0.586 and 0.773: fold change [2, 13]

C[C@H]1O[C@@H](O[C@H]2[C@@H](O)C[C@H](O[C@H]3[C@@H](O)C[C@H](O[C@H]4CC[C@@]5(C)[C@H](CC[C@@H]6[C@@H]5C[C@@H](O)[C@]5(C)C(C7=CC(=O)OC7)CC[C@]65O)C4)O[C@@H]3C)O[C@@H]2C)C[C@H](O)[C@@H]1O (some centres not stated)
266: cell count [2, 14]
8.28%: viability [1]
active: fold change [2, 12] 0.475
560: cell count [2, 15]
1.15: fold change [2, 13]
inactive: parasite load remaining [1] -5.28% | fluorescence ratio [6] 0.93 | inhibition [7] -1.36% | inhibition [8] 4.86% | fluorescence ratio [9] 0.99 | z-score [4] -0.815 | log fold change Tl+ flux (F380Y) -0.0279 | log fold change Tl+ flux (F380Y/beta1) 0.0633 | log fold change Tl+ flux (F380Y/beta2Delta) 0.00458 | log fold change Tl+ flux (F380Y/beta4) -0.0566 | log fold change Tl+ flux [5] -0.00567 | log fold change Tl+ flux (R275C) -0.0269 | log fold change Tl+ flux (R275C/beta1) -0.0167 | log fold change Tl+ flux (R275C/beta2Delta) -0.0151 | log fold change Tl+ flux (R275C/beta4) -0.0475 | log fold change Tl+ flux (R275C/Slo1WT/beta2) 0.0268

CON=C(C(=O)N[C@@H]1C(=O)N2C(C(=O)O)=C(COC(N)=O)CS[C@H]12)c1ccco1
2.12: fold change [2, 13]
10600: cell count [2, 14]
11300: cell count [2, 15]
88.2%: viability [1]
inactive: parasite load remaining [1] 58.2% | fluorescence ratio [6] 1.07 | inhibition [7] -4.09% | inhibition [8] 10.2% | fluorescence ratio [9] 1 | fold change [2, 12] 0.935 | z-score [4] -0.2 | log fold change Tl+ flux (F380Y) 0.0216 | log fold change Tl+ flux (F380Y/beta1) 0.0158 | log fold change Tl+ flux (F380Y/beta2Delta) 0.00116 | log fold change Tl+ flux (F380Y/beta4) -0.0173 | log fold change Tl+ flux [5] -0.0114 | log fold change Tl+ flux (R275C) -0.0247 | log fold change Tl+ flux (R275C/beta1) -0.0484 | log fold change Tl+ flux (R275C/beta2Delta) -0.0289 | log fold change Tl+ flux (R275C/beta4) 0.0531 | log fold change Tl+ flux (R275C/Slo1WT/beta2) 0.0179

CO[C@H]1C=CO[C@@]2(C)Oc3c(C)c(O)c4c(O)c(c(C=NN5CCN(C6CCCC6)CC5)c(O)c4c3C2=O)NC(=O)C(C)=CC=C[C@H](C)[C@H](O)[C@@H](C)[C@@H](O)[C@@H](C)[C@H](OC(C)=O)[C@@H]1C
65.4%: viability [1]
active: log fold change Tl+ flux (F380Y) 0.118 | log fold change Tl+ flux (F380Y/beta4) 0.177 | log fold change Tl+ flux (R275C/beta1) 0.0996 | log fold change Tl+ flux (R275C/beta4) 0.28
inactive: parasite load remaining [1] 21.3% | log fold change Tl+ flux (F380Y/beta1) -0.0391 | log fold change Tl+ flux (F380Y/beta2Delta) 0.0273 | log fold change Tl+ flux [5] 0.0556 | log fold change Tl+ flux (R275C) -0.0706 | log fold change Tl+ flux (R275C/beta2Delta) 0.0465 | log fold change Tl+ flux (R275C/Slo1WT/beta2) 0.00833

CC(=O)NCCCCCCNC(C)=O
9770: cell count [2, 15]
1.58: fold change [2, 13]
66.5%: viability [1]
9330: cell count [2, 14]
inactive: parasite load remaining [1] 100% | fluorescence ratio [6] 1.01 | inhibition [7] -1.19% | inhibition [8] -3.18% | fluorescence ratio [9] 0.97 | z-score [10] -0.47 | mean signal [11] 268 | fold change [2, 12] 0.955 | z-score [4] 0.325 | log fold change Tl+ flux (F380Y) 0.015 | log fold change Tl+ flux (F380Y/beta2Delta) -0.0186 | log fold change Tl+ flux [5] 0.0164 | log fold change Tl+ flux (R275C) 0.0387 | log fold change Tl+ flux (R275C/beta1) 0.0269 | log fold change Tl+ flux (R275C/beta2Delta) -0.0786
